# Assay results taken from PubChem BioAssay (Tox21).
# Inconclusive results are not listed. A call without a number means that no potency is given here. Activity calls are given as the source filed them. Unless noted, the call rests on the fitted dose curve; in most records, active means well fitted curve in the direction sought with a large enough effect in the repeat runs; inconclusive means weak or mixed curves; inactive means no such curve, though single readings can be large; an effect the other way counts as inactive or inconclusive.
# Key:
# [1] = qHTS assay to identify small molecule antagonists of the thyroid receptor (TR) signaling pathway - cell viability counter screen (AID 743064); further: nearly all actives have a fitted effect of over 50% in size; further: potency means the concentration at half of the fitted maximal effect
# Summary of the method: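 GH3.TRE-Luc cells, 4 h pre-plating; cpd + T3 1 nM final; 37 °C 23.5 h; CellTiter-Fluor 30 min; fluorescence read.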
# [2] = qHTS assay to identify small molecule antagonists of the thyroid receptor (TR) signaling pathway (AID 743065); further: nearly all actives have a fitted effect of over 55% in size; further: potency means the concentration at half of the fitted maximal effect
# Summary of the method: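 Antagonism measured as loss of luciferase signal in GH3 cells stably carrying a TRE-luciferase reporter, co-treated with compound and T3 (1 nM final) for 23.5 h at 37 C. Viability was read in the same well by CellTiter-Fluor.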
# [3] = test system: thyroid hormone receptor (rat, GH3 cells); test: qHTS assay to identify small molecule agonists of the thyroid receptor (TR) signaling pathway (AID 743066; calls by dose curve)
# [4] = target: Estrogen receptor (Homo sapiens) (UniProt P03372); test: qHTS assay to identify small molecule antagonists of the estrogen receptor alpha (ER-alpha) signaling pathway (AID 743069; active means well fitted curve in the direction sought with a large enough effect in the signal ratio in the repeat runs, not every such curve was filed as active; the % refers to the signal ratio)
# Sequence of Estrogen receptor (Homo sapiens) (P03372 whole entry, looked up): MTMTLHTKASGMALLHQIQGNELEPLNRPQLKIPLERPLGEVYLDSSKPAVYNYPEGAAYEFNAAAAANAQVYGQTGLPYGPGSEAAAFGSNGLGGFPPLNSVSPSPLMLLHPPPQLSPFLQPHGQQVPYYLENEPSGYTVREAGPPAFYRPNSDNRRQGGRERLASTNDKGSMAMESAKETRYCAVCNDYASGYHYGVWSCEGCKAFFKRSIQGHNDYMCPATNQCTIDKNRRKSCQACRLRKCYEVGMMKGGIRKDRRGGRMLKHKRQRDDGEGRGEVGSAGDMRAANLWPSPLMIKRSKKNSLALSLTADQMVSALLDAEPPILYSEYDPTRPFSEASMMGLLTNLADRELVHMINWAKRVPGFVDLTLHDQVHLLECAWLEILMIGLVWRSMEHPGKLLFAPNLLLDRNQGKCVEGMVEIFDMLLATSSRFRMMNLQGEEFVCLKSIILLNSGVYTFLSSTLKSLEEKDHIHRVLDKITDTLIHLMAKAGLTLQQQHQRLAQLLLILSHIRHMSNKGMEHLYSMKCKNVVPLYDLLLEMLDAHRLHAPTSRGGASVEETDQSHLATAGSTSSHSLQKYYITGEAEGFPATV
# Summary of the method: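 Fluorescence intensity from a beta-lactamase FRET substrate served as the read-out. Cells: HEK293 with stably integrated ER-alpha-UAS-bla reporter. Agonist 17beta-estradiol was co-added with compounds; incubation 18 hr at 37C, substrate 2 hr at room temperature.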
# [5] = qHTS assay to identify small molecule antagonists of the estrogen receptor alpha (ER-alpha) signaling pathway - cell viability counter screen (AID 743074; calls by dose curve; further: nearly all actives have a fitted effect of over 45% in size)
# [6] = target: Estrogen receptor (Homo sapiens) (UniProt P03372); test: qHTS assay to identify small molecule agonists of the estrogen receptor alpha (ER-alpha) signaling pathway (AID 743075; calls by dose curve)
# [7] = target: Estrogen receptor (Homo sapiens) (UniProt P03372); test: qHTS assay to identify small molecule agonists of the estrogen receptor alpha (ER-alpha) signaling pathway using the BG1 cell line (AID 743079); further: nearly all actives have a fitted effect of over 20% in size
# [8] = qHTS assay to identify small molecule antagonists of the estrogen receptor alpha (ER-alpha) signaling pathway using the BG1 cell line (AID 743080; calls by dose curve;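 further: BG1 cells stimulated with 17beta-estradiol alongside compound; series mostly up to about 70 µM; nearly all actives have a fitted effect of over 25% in size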)
# Summary of the method: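 Endogenous full-length ER-alpha in BG1-Luc-4E2 cells drives a stably integrated 4×ERE luciferase gene; compounds were tested against 17beta-estradiol over 21.5 h, with luminescence and multiplexed viability fluorescence recorded.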
# [9] = qHTS assay to identify small molecule antagonists of the estrogen receptor alpha (ER-alpha) signaling pathway using the BG1 cell line - cell viability counter screen (AID 743081);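 further: compound given together with 17beta-estradiol as the ER stimulus; series mostly up to about 70 µM; nearly all actives have a fitted effect of over 45% in size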
# Aromatase (Homo sapiens) = Aromatase (Homo sapiens) (UniProt P11511); test: qHTS assay to identify aromatase inhibitors (AID 743083); further: series mostly up to about 70 µM; nearly all actives have a fitted effect of over 55% in size
# Sequence of Aromatase (Homo sapiens) (P11511 whole entry, looked up): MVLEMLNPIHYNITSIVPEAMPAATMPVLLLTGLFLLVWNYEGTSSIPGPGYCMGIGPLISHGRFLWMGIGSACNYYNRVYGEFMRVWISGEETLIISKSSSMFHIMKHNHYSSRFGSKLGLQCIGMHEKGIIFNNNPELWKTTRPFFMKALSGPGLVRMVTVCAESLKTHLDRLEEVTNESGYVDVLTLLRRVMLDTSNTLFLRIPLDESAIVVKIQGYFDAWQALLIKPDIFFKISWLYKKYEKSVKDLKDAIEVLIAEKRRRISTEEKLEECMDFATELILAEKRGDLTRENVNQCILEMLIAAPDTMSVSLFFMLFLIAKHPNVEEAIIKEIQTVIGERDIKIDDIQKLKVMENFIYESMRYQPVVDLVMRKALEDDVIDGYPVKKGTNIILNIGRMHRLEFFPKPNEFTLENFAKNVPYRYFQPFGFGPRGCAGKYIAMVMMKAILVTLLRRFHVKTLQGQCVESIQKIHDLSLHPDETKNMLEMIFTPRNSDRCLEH
# [10] = qHTS assay to identify aromatase inhibitors - cell viability counter screen (AID 743084);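 further: cells stimulated with testosterone during compound exposure; nearly all actives have a fitted effect of over 55% in size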
# [11] = qHTS assay to identify small molecule that activate the aryl hydrocarbon receptor (AhR) signaling pathway - cell viability counter screen (AID 743086); further: nearly all actives have a fitted effect of over 45% in size; further: potency means the concentration at half of the fitted maximal effect
# Summary of the method: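 Cytotoxicity counter screen: CellTiter-Fluor signal (30 min, 37 C) in 4000 HepG2 cells/well carrying the DRE-luciferase reporter, following 24 h compound exposure at 37 C.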
# [12] = target: Peroxisome proliferator-activated receptor gamma (Homo sapiens) (UniProt P37231); test: qHTS assay to identify small molecule agonists of the peroxisome proliferator-activated receptor gamma (PPARg) signaling pathway (AID 743094; active means well fitted activation curve with a large enough effect in the signal ratio in the repeat runs, not every such curve was filed as active; the % refers to the signal ratio)
# Sequence of Peroxisome proliferator-activated receptor gamma (Homo sapiens) (P37231 whole entry, looked up): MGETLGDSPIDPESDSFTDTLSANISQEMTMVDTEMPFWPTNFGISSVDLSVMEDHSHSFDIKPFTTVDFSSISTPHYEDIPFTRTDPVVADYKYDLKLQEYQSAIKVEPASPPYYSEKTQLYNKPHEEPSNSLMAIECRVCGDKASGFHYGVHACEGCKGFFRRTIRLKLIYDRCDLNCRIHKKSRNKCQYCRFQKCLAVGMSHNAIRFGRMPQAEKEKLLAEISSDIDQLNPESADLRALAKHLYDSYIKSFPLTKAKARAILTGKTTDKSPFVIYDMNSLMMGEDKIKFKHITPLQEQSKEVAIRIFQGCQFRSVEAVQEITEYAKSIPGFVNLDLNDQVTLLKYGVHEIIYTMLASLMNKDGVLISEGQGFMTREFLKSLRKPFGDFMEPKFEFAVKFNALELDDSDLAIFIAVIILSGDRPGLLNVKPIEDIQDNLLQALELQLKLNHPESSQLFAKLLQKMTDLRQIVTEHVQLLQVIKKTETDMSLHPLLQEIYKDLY
# Summary of the method: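 Fluorescence-based beta-lactamase readout in HEK293H PPARg UAS-bla cells after 17 h compound exposure (37C) and 1 h B/G FRET substrate incubation at room temperature.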
# [13] = target: Peroxisome proliferator-activated receptor gamma (Homo sapiens) (UniProt P37231); test: qHTS assay to identify small molecule antagonists of the peroxisome proliferator-activated receptor gamma (PPARg) signaling pathway (AID 743191; calls by dose curve; further: series mostly up to about 63 µM; nearly all actives have a fitted effect of over 30% in size)
# Summary of the method: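 Beta-lactamase reporter under UAS control in HEK293H PPARg-bla cells; compound treatment 17 h at 37C. Read-out: fluorescence intensity after 1 h room-temperature incubation with LiveBLAzer B/G FRET substrate.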
# [14] = qHTS assay to identify small molecule antagonists of the peroxisome proliferator-activated receptor gamma (PPARg) signaling pathway - cell viability counter screen (AID 743194); further: nearly all actives have a fitted effect of over 55% in size
# Summary of the method: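 Viability was measured as CellTiter-Glo luminescence in GeneBLAzer PPARg UAS-bla HEK293H cells. These cells had been exposed 17 h at 37 C to compounds together with rosiglitazone at 50 nM final, with the beta-lactamase readout taken in the same wells.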
# [15] = qHTS assay for small molecule activators of the heat shock response signaling pathway - cell viability counter screen (AID 743209); further: nearly all actives have a fitted effect of over 50% in size
# Summary of the method: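 To flag cytotoxic compounds, HSE-bla HeLa cells plated at 1500 cells/well were dosed for 5 h at 37 C, followed by the reporter FRET read and then CellTiter-Glo, with luminescence recorded 30 min after reagent addition.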
# [16] = qHTS assay for small molecule activators of the heat shock response signaling pathway (AID 743210; active means well fitted activation curve with a large enough effect in the signal ratio in the repeat runs, with a control signal flat, not every such curve was filed as active; the % refers to the signal ratio;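 further: HeLa cells with beta-lactamase reporter driven by heat shock elements; series mostly up to about 63 µM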)
# Summary of the method: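 Fluorescence from a cleaved B/G FRET substrate (2.5 h, room temp) reports HSE-driven beta-lactamase in HeLa cells treated 5 h at 37 C with DMSO-dissolved compounds.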
# [17] = qHTS assay for small molecule agonists of the antioxidant response element (ARE) signaling pathway (AID 743202; active means well fitted activation curve with a large enough effect in the signal ratio in the repeat runs, not every such curve was filed as active; the % refers to the signal ratio)
# Summary of the method: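 Beta-lactamase reporter activity, read as fluorescence intensity, reflects ARE/Nrf2 pathway induction in HepG2 cells after 16 h compound exposure at 37 C; substrate loading was 2 h at room temperature.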
# [18] = qHTS assay for small molecule agonists of the antioxidant response element (ARE) signaling pathway - cell viability counter screen (AID 743203; calls by dose curve; further: nearly all actives have a fitted effect of over 55% in size)
# Summary of the method: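 Parallel cytotoxicity read-out for the ARE-bla screen: HepG2 reporter cells, 16 hrs with compounds, then CellTiter-Glo luminescence.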
# [19] = target: Aryl hydrocarbon receptor (Homo sapiens) (UniProt P35869); test: qHTS assay to identify small molecule that activate the aryl hydrocarbon receptor (AhR) signaling pathway (AID 743085); further: nearly all actives have a fitted effect of over 15% in size; further: potency means the concentration at half of the fitted maximal effect;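 on activation: HG2L7.5c1 human HepG2 liver cells with stably integrated DRE-driven firefly reporter; series mostly up to about 70 µM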
# Sequence of Aryl hydrocarbon receptor (Homo sapiens) (P35869 whole entry, looked up): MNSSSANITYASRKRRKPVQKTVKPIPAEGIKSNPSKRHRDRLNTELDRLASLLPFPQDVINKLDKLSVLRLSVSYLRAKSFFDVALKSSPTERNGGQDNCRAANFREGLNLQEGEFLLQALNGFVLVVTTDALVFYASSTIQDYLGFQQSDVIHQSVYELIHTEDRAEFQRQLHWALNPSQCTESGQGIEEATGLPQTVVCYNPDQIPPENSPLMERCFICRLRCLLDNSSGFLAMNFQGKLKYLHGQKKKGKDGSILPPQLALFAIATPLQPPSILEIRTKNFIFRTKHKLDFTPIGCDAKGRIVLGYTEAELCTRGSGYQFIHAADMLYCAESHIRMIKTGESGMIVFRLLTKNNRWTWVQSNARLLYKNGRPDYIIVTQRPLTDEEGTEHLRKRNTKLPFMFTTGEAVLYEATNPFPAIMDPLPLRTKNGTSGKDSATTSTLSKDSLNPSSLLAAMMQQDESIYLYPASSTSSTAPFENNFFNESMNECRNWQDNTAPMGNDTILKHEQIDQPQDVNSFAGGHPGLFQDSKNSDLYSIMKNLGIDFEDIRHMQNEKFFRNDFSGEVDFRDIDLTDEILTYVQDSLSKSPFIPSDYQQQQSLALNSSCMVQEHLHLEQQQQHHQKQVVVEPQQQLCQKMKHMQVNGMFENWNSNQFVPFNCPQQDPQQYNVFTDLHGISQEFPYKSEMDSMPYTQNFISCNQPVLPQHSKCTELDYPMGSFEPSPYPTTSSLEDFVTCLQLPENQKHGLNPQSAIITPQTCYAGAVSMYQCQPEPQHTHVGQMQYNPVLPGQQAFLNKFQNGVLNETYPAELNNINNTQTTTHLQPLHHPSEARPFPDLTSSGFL
# Summary of the method: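 Luminescence read-out: ONE-Glo reagent, 30 min at room temperature, in HG2L7.5c1 HepG2 reporter cells treated 24 h at 37C. Viability was measured beforehand by CellTiter-Fluor fluorescence after 30 min at 37C.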
Structure (SMILES),Potency [1],Potency [2],outcome [3],outcome [4],outcome [5],outcome [6],Potency [7],Potency [8],outcome [9],Potency (Aromatase (Homo sapiens)),Potency [10],Potency [11],outcome [12],Potency [13],outcome [14],outcome [15],outcome [16],Potency [17],outcome [18],Potency [19]
NC(CO)C(=O)NNCc1ccc(O)c(O)c1O (configuration not stated),inactive,inactive,inactive,inactive,inactive,inactive,inactive,inactive,inactive,inactive,inactive,inactive,inactive,inactive,inactive,inactive,inactive,–,–,–
Cc1cccc(C)c1OCC(C)N (configuration not stated),inactive,inactive,inactive,inactive,inactive,inactive,inactive,inactive,inactive,inactive,inactive,inactive,inactive,inactive,inactive,–,inactive,inactive,inactive,–
CCCCCCCC/C=C\CCCCCCCC(=O)OCCCC,inactive,inactive,inactive,inactive,inactive,inactive,inactive,inactive,inactive,inactive,inactive,inactive,inactive,–,inactive,inactive,inactive,inactive,inactive,inactive
CC[C@H](C)C(=O)O[C@H]1C[C@H](O)C=C2C=C[C@H](C)[C@H](CC[C@@H](O)C[C@@H](O)CC(=O)O)[C@H]21,inactive,inactive,inactive,inactive,inactive,inactive,inactive,inactive,inactive,inactive,inactive,inactive,inactive,–,inactive,inactive,inactive,–,inactive,inactive
O=C(NCCc1c[nH]c2ccccc12)c1cccnc1,inactive,inactive,inactive,inactive,inactive,inactive,inactive,inactive,inactive,–,inactive,–,inactive,inactive,inactive,inactive,inactive,inactive,inactive,13.3 µM (active)
N[C@@H](CCC(=O)Nc1ccc([N+](=O)[O-])cc1)C(=O)O,inactive,inactive,inactive,inactive,inactive,inactive,inactive,inactive,inactive,inactive,inactive,–,–,–,inactive,inactive,–,inactive,–,inactive
NS(=O)(=O)c1ccc(NC(=O)CCC(=O)O)cc1,inactive,inactive,inactive,inactive,inactive,inactive,inactive,inactive,inactive,inactive,inactive,inactive,inactive,–,inactive,–,inactive,–,inactive,inactive
CO[C@@H]1[C@@H](OC(N)=O)[C@@H](O)[C@H](Oc2ccc3c(O)c(NC(=O)c4ccc(O)c(CC=C(C)C)c4)c(=O)oc3c2C)OC1(C)C,inactive,inactive,inactive,inactive,inactive,inactive,inactive,inactive,inactive,inactive,inactive,inactive,–,–,inactive,inactive,inactive,inactive,inactive,inactive
CCCCCCCCC(=O)Cl,inactive,inactive,inactive,inactive,inactive,inactive,inactive,inactive,inactive,inactive,inactive,inactive,inactive,–,inactive,–,inactive,–,inactive,inactive
O=C(O)Cc1cn(-c2ccccc2)nc1-c1ccc(Cl)cc1,inactive,inactive,inactive,inactive,inactive,inactive,inactive,inactive,inactive,inactive,inactive,inactive,–,–,inactive,inactive,inactive,–,inactive,inactive
C[C@@H](Oc1ccc(CNC(=O)c2cccnc2Oc2ccc3c(c2)OCO3)c(F)c1)C(=O)O,inactive,inactive,inactive,inactive,inactive,inactive,inactive,inactive,inactive,inactive,inactive,–,inactive,inactive,inactive,inactive,inactive,inactive,–,inactive
O=C1c2ccccc2C(=O)N1CCl,inactive,inactive,inactive,inactive,inactive,inactive,inactive,inactive,inactive,inactive,inactive,–,inactive,inactive,inactive,inactive,inactive,inactive,inactive,–
CC(C)N(c1ccccc1)C(C)C,inactive,inactive,inactive,inactive,inactive,inactive,inactive,inactive,inactive,inactive,inactive,–,inactive,inactive,inactive,inactive,inactive,inactive,inactive,inactive
CN(C)C(=O)CNC(=O)Cc1ccccc1,inactive,inactive,inactive,inactive,inactive,inactive,inactive,inactive,–,inactive,inactive,inactive,inactive,inactive,inactive,–,–,inactive,inactive,inactive
Cc1c(I)c(=O)n(-c2ccccc2)n1C,inactive,inactive,inactive,inactive,–,inactive,inactive,inactive,inactive,inactive,inactive,inactive,inactive,inactive,inactive,inactive,–,inactive,inactive,inactive
COc1ccc2c(c1)C(=O)N(CCc1ccc(S(=O)(=O)NC(=O)NC3CCCCC3)cc1)C(=O)C2(C)C,inactive,inactive,inactive,inactive,inactive,inactive,inactive,inactive,–,inactive,inactive,–,inactive,–,inactive,inactive,–,–,inactive,inactive
O=S(=O)(O)c1cc(O)c2ccc(Nc3ccccc3)cc2c1,inactive,inactive,inactive,inactive,inactive,inactive,–,inactive,inactive,inactive,inactive,inactive,inactive,inactive,inactive,–,–,–,inactive,inactive
c1ccc2nccnc2c1,inactive,inactive,inactive,inactive,–,inactive,inactive,inactive,inactive,inactive,inactive,inactive,inactive,inactive,inactive,inactive,–,inactive,inactive,inactive
CC(=C(CCOC(=O)C(C)C)SSC(CCOC(=O)C(C)C)=C(C)N(C=O)Cc1cnc(C)nc1N)N(C=O)Cc1cnc(C)nc1N,inactive,inactive,inactive,inactive,inactive,inactive,–,inactive,inactive,inactive,inactive,inactive,inactive,inactive,inactive,inactive,inactive,inactive,inactive,inactive
On1nnc2ccccc21,inactive,inactive,inactive,inactive,–,inactive,inactive,inactive,inactive,inactive,inactive,inactive,inactive,inactive,inactive,–,inactive,inactive,inactive,–
Cc1cccc(C)c1NC(=O)c1ccccc1C(=O)O,inactive,inactive,inactive,inactive,inactive,inactive,–,inactive,inactive,inactive,inactive,–,inactive,inactive,inactive,inactive,inactive,inactive,inactive,inactive
O=C(CCN1CCN(CCO)CC1)N1c2ccccc2Sc2ccc(C(F)(F)F)cc21,13.3 µM (active),21.1 µM (active),inactive,inactive,–,inactive,inactive,inactive,–,inactive,–,21.1 µM (active),inactive,inactive,inactive,inactive,–,–,–,inactive
CNC(=O)[C@H]1O[C@@H](n2cnc3c(NCc4cc(Cl)ccc4OCc4cc(C)no4)ncnc32)[C@H](O)[C@@H]1N,inactive,inactive,inactive,inactive,–,inactive,inactive,inactive,inactive,inactive,inactive,–,inactive,inactive,inactive,inactive,inactive,inactive,inactive,inactive
CCCOC(OCCC)OCCC,inactive,inactive,inactive,–,inactive,–,–,–,inactive,inactive,inactive,inactive,inactive,inactive,inactive,inactive,inactive,inactive,inactive,inactive
Nc1ncnc(Nc2ccccc2)n1,inactive,inactive,inactive,inactive,inactive,inactive,–,–,inactive,inactive,inactive,inactive,inactive,inactive,inactive,inactive,inactive,–,inactive,inactive
CCOC(=O)[C@H](CCc1ccccc1)N[C@@H](C)C(=O)N1C(=O)N(C)C[C@H]1C(=O)O,inactive,inactive,inactive,inactive,inactive,inactive,inactive,inactive,–,inactive,inactive,inactive,inactive,inactive,inactive,–,inactive,inactive,inactive,inactive
Cc1cc2cc3c(C)cc(=O)oc3c(C)c2o1,inactive,inactive,inactive,–,inactive,inactive,inactive,–,inactive,inactive,inactive,inactive,inactive,inactive,inactive,inactive,inactive,–,inactive,inactive
NCCS,inactive,inactive,inactive,–,inactive,–,–,–,inactive,inactive,inactive,inactive,inactive,inactive,inactive,inactive,–,inactive,inactive,inactive
